# Measured values: PubChem BioAssay
# Values without a mark were called inactive. The rule behind the calls is not given here.
# Test system: Aerobactin synthetase IucA (Klebsiella pneumoniae hvKP1)
# Experiment: IucA enzyme inhibition, primary screen, biochemical, Spectrum library (AID 1346200);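 note: 100% = wells without compound and 0% = wells lacking enzyme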
# Conditions: malachite green pyrophosphate, A620, at 8 µM, stronger effect = lower value
row,Compound,activity remaining [%]
1,O=C1[O][Bi][O]c2ccccc21,107
2,CCCc1cc(OC)c2c(c1)OCO2,106
3,CCOc1ccc2nc3cc(N)ccc3c(N)c2c1,96.1
4,Nc1ccn(C2O[C@H](CO)[C@@H](O)[C@H]2O)c(=O)n1 (some centres undefined),101
5,Cc1occc(=O)c1O,102
6,O=C(O)c1cn(C2CC2)c2cc(N3CCNCC3)c(F)cc2c1=O,77.6
7,c1ccc(-c2ccc(C(c3ccccc3)n3ccnc3)cc2)cc1 (centres undefined),111
8,CN(C(=O)C(Cl)Cl)c1ccc(OC(=O)c2ccco2)cc1,96.4
9,CCCCC(=O)Oc1ccccc1C(=O)O,85.8
10,CC(=O)OC1CCC2(O)CC1(C)CCC1C2CC1(C)C (centres undefined),107
11,COC(=O)C[C@@H]1C2(C)C(=O)[C@@H](CC3=C4C=C(OC)O[C@@H](c5ccoc5)[C@]4(C)CCC32)[C@H](O)C1(C)C (some centres undefined),93.6
12,CCCSc1ccc2nc(NC(=O)OC)[nH]c2c1,111
13,CC1(C)S[C@@H]2[C@H](NC(=O)C(C(=O)O)c3ccccc3)C(=O)N2[C@H]1C(=O)O (some centres undefined),114
14,CC(C)CCCC(C)C1CCC2C3CC(=O)[C@H]4C[C@@H](O)CC[C@]4(C)C3CC[C@]12C (some centres undefined),121
15,CS(=O)(=O)c1ccc(C2=C(c3ccccc3)C(=O)OC2)cc1,87.7
16,C#CCCCCCCCCCCCC(=O)CC(O)COC(C)=O (centres undefined),122
17,CCC(=O)OC1[C@@H]2CC3=C4CC(=O)O[C@@H](c5ccoc5)[C@]4(C)CCC3C(C)(C2=O)[C@@H](CC(=O)OC)C1(C)C (some centres undefined),121
18,CC1(C)C(=O)CC[C@@]2(C)C1C[C@@H](O)[C@@]1(C)C3=CC(=O)O[C@@H](c4ccoc4)[C@]3(C)CCC21 (some centres undefined),111
19,CCOC(=O)[C@H](CCc1ccccc1)N[C@@H](C)C(=O)N1Cc2ccccc2C[C@H]1C(=O)O,95.9
20,Cc1cc(C(C)(C)C)c(O)c(C(C)(C)C)c1,110

row,Compound,activity remaining [%]
1,O=c1ccc2ccc(O)cc2o1,94.5
2,COC(=O)[C@@]1(C)CCC[C@]2(C)c3ccc(O)c(C(C)C)c3CCC12 (some centres undefined),121
3,C=C1C(N)CC2CC1C2(C)C (centres undefined),96.6
4,COc1ccccc1OCC(O)COC(N)=O (centres undefined),108
5,O=C(O)c1c2ccccc2cc2ccccc12,116
6,CC(C)(Sc1cc(C(C)(C)C)c(O)c(C(C)(C)C)c1)Sc1cc(C(C)(C)C)c(O)c(C(C)(C)C)c1,89.7
7,C#C[C@]1(OC(C)=O)CCC2C3CCC4=CC(=O)CC[C@@H]4C3CC[C@@]21C (some centres undefined),93
8,CCN1C[C@]2(OC(=O)c3ccccc3NC(C)=O)CCC(OC)[C@]34C1[C@H](CC23)[C@@]1(O)CC(OC)[C@H]2CC4C1(O)[C@H]2OC (some centres undefined),95.9
9,O=c1c(O)cccc2c([C@H]3Oc4cc(O)cc(O)c4C[C@@H]3O)cc(O)c(O)c12,99.4
10,CC1NC(=O)NC1=O (centres undefined),97.3
11,C[C@@H]1CC[C@]2(C(=O)O)CC[C@]3(C)C(=CCC4[C@@]5(C)CC[C@H](O)C(C)(C)C5CC[C@]43C)C2[C@H]1C (some centres undefined),128
12,CC(C)=CCCC1(C)C=Cc2c(O)c3c(c(CC=C(C)C)c2O1)OC12C(=CC4CC1C(C)(C)OC2(C/C=C(\C)C(N)=O)C4=O)C3=O (centres undefined),99.6
13,C[C@@H]1CC2C3C[C@H](F)C4=CC(=O)C=C[C@]4(C)[C@@]3(F)[C@@H](O)C[C@]2(C)[C@@]1(O)C(=O)CO (some centres undefined),113
14,CN(C)c1ccc(C(=C2C=CC(=[N+](C)C)C=C2)c2ccc(N(C)C)cc2)cc1,118
15,CC(N)C12CC3CC(CC(C3)C1)C2 (centres undefined),115
16,O=c1cc[nH]c(=S)[nH]1,97.7
17,CC(COc1ccccc1)NC(C)[C@H](O)c1ccc(O)cc1 (some centres undefined),119
18,Clc1ccccc1CN1CCc2sccc2C1,109
19,CCC(=O)NCC[C@@H]1CCc2ccc3c(c21)CCO3,120
